What all share (assay): NCI-60 one-dose screen, 48 h (100 = growth as untreated, 0 = no growth, -100 = all killed)
What all share (settings): 10 µM unless noted

Assay [1] relates to NCI-H23 lung.
In assay [2] the test system is NCI-H226 lung.
For assay [3], the system named is NCI-H322M lung.
In assay [4] the test system is HOP-62 NSCLC.
Assay [5] has as its system NCI-H460 lung.
Assay [6] has as its system HOP-92 NSCLC.
Assay [7] deals with A549/ATCC NSCLC.
Assay [8] deals with 786-0 renal.
The subject of assay [9] is COLO 205 colon.
For assay [10], the system named is DU-145 prostate.
Assay [11] relates to K-562 leukemia.
The subject of assay [12] is MALME-3M melanoma.
Assay [13] has as its system MDA-MB-231 breast.
For assay [14], the system named is RXF 393 renal.
The test system of assay [15] is SF-268 CNS.
Assay [16] concerns SF-295 CNS.
The subject of assay [17] is SF-539 CNS.
Assay [18] has as its system UACC-257 melanoma.
Assay [19] concerns M14 melanoma.

This is part of a sample that, as a whole, favours compounds with a hit. Of some 83,000 tested, about 20% had one in any assay.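 Cell lines were cultured in 96-well plates, exposed to a single compound concentration, and assessed for percent growth 48 hours later.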 Values without a mark were called inactive. The source made the active and inactive calls. The calls were made as follows: active = growth percent below 10; inactive = the rest.

Take `O=C1NCCc2c1noc2-c1ccccc1`: the growth in [1] is 99.5%; in assay [2] it was 104%; in assay [3], 101%; in assay [4] it was 94.9%; in assay [5], 107%; in assay [6], 104%. Also, the growth in assay [7] was 79.7%; in [8], 96.5%; in [9], 103%; in assay [10], 104%; in assay [11], 108%; in assay [12], 108%. In addition, the growth was 122% in assay [13]; 105% in assay [14]; 93.7% in [15]; 97.8% in assay [16]; 94.7% in assay [17]; 101% in [18]. Moreover, the growth in [19] was 101%.
Regarding `COc1cc(/C=C/C(=O)CC(=O)/C=C/c2ccc(OC(=O)C3C4CC5CC(C4)CC3C5)c(OC)c2)ccc1OC(=O)C1C2CC3CC(C2)CC1C3` (centres undefined), the growth in assay [1] was 104%; in assay [2], 123%; in assay [3], 92.9%; in assay [4], 99.1%; in [5], 120%; in assay [6], 65.5%. Also, the growth is 102% in [7]; 104% in [8]; 110% in assay [9]; 120% in assay [10]; 95.1% in assay [11]; 78.4% in assay [12]. Further, the growth in [13] is 116%; in assay [14], 110%; in assay [15] it was 104%; in assay [16], 98.9%; in [17] it was 108%; in [18], 102%. Also, the growth in [19] is 105%.
As to `COc1cnc2c(c1)C(=O)c1c-2n(CCCNC(C)C)c(=O)c2cc(F)ccc12`, the growth in assay [1] was -39.9% (active); in [2], -52.6% (active); in [3], -13.1% (active); in [4], -35.8% (active); in assay [5], -32% (active); in [6], -8.3% (active). Also, the growth in assay [7] is -68.6% (active); in [8] it was -73% (active); in assay [9], -19.7% (active); in [10], -8.54% (active); in assay [11], -6.91% (active); in [12], -70.1% (active). Further, the growth is 1.51% (active) in assay [13]; -85.5% (active) in [14]; 4.2% (active) in assay [15]; -23% (active) in assay [16]; -73.4% (active) in assay [17]; -16% (active) in [18]. Also, in assay [19], the growth was -81.9% (active).
With `Cc1ccccc1NC(=O)N/C(N)=N/c1nc2ccccc2s1`, the growth in assay [1] is 31.8%; in assay [2], 21%; in [3] it was 39.2%; in assay [4], 40.7%; in [5] it was 11.7%; in assay [6] it was 126%. The growth in assay [7] is 22.7%; in assay [8] it was 30.7%; in assay [9], 6.68% (active); in [10] it was 17.5%; in assay [11], 6.45% (active); in assay [12], 50.4%. The growth in assay [13] was 43.2%; in [14], -2.64% (active); in [15] it was 48.7%; in assay [16] it was 11.8%; in assay [17] it was -17.9% (active); in assay [18] it was 67.4%. In assay [19], the growth was 9.91% (active).
As to `COc1ccc(NS(=O)(=O)N2CCCCC2)cc1`, the growth in [1] is 106%; in [2], 96.2%; in [3] it was 102%; in assay [4] it was 107%; in assay [5] it was 113%; in [6] it was 84.6%. Moreover, the growth in assay [7] was 108%; in [8], 109%; in assay [9] it was 105%; in [10], 116%; in assay [11], 93.8%; in [12] it was 117%. Also, the growth was 91.5% in [13]; 105% in assay [14]; 98.9% in assay [15]; 113% in assay [16]; 108% in [17]; 102% in [18]. In addition, in [19], the growth was 102%.
Consider `Cc1n(Cc2ccc3ccccc3c2)c2ccccc2[n+]1Cc1ccc2ccccc2c1`, for which the growth is -29.5% (active) in assay [1]; -9.12% (active) in assay [2]; 9.37% (active) in assay [3]; -62% (active) in assay [4]; -73.9% (active) in [5]; -68.2% (active) in assay [6]. For the same molecule, the growth in assay [7] is 8.96% (active); in [8], -92.8% (active); in [9], -77.1% (active); in [10] it was 0.672% (active); in assay [11], -63.1% (active); in assay [12] it was -39.7% (active). Moreover, the growth in assay [13] was -83.6% (active); in assay [14], -88% (active); in [15], -67.6% (active); in assay [16] it was -37.6% (active); in assay [17], -56.4% (active); in assay [18], -53.9% (active). Also, the growth in assay [19] was -69% (active).
